Data as given in PubChem BioAssay AID1159580 (chemical genetic matrix, 2015).
The campaign covered roughly 5,500 compounds. About 2,000 (36%) were called active. Roughly 18% stayed inconclusive and do not appear here. Rule as the data show it: active = normalized growth mostly below about 0.91 (no sharp cut-off); inconclusive = no clear call, values can overlap the other calls; inactive = mostly above about 0.92. This is one part of the list.

Test: chemical genetic growth profiling, strain panel (AID 1159580);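 also: tested at 20 µM; growth read once vehicle control cultures reached saturation at 30 °C; 1 = growth at the plate median or of vehicle wells; lower values mean less growth of the strain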
Conditions: S. cerevisiae deletion strains, growth OD

Measured: normalized growth

C[C@H]1CC2C3CCC4=CC(=O)C=C[C@]4(C)[C@@]3(Cl)[C@@H](O)C[C@]2(C)[C@@]1(O)C(=O)CO (stereo partly drawn)
inactive: locus YAL013W, strain DEP1, hits give low values 0.982 | locus YAL040C, strain CLN3, hits give low values 1.03 | locus YCL061C, strain MRC1 (second series), hits give low values 1.01 | locus YER002W, strain NOP16, hits give low values 0.997 | locus YGR078C, strain PAC10, hits give low values 0.989 | locus YGR229C, strain SMI1, hits give low values 0.994 | locus YJR075W, strain HOC1, hits give low values 1.01 | locus YMR263W, strain SAP30, hits give low values 1.01 | locus YNL153C, strain GIM3, hits give low values 0.981 | locus YNL175C, strain NOP13, hits give low values 0.994 | locus YNL197C, strain WHI3, hits give low values 0.934 | locus YNL224C, strain SQS1, hits give low values 0.967 | locus YOR083W, strain WHI5 (second series), hits give low values 0.954
